This is a sample that favours compounds with a hit; in the whole collection about 9.2% have one here.
SMN2 splice enh – qHTS Assay for Enhancers of SMN2 Splice Variant Expression. HEK293 SMN2-luciferase splicing reporter, luminescence, 30-36 h. 210,000 compounds, 2.8% hits. Potency, µM (series often up to 46.1 µM), actives largely listed as activators; also: nearly all actives have a fitted effect of over 55% in size
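HEK293 cells carry an SMN2 minigene-luciferase reporter in which exon 7 inclusion puts luciferase in frame. Cells were seeded at 2000 cells/well, attached for 10-12 hours, then exposed to compounds for 30-36 hours at 37C before ONE-Glo luminescence.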
Rab9 prom act – qHTS Assay for Rab9 Promoter Activators | Huh7 Rab9 promoter-luciferase reporter, luminescence, 24 h | Potency, µM (top dose mostly 9.22 µM), actives largely listed as activators | 320,000 compounds, 2.8% hits; also: nearly all actives have a fitted effect of over 60% in size
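Cells were plated at 1500 per well in reduced-serum medium with 10% FBS and left 2 h. Compound in DMSO was then added for 24 h at 37 °C. Reporter signal was read by luminescence after 10 min with luciferase detection reagent.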
ELG1 repair inh – qHTS screen for small molecules that inhibit ELG1-dependent DNA repair in human embryonic kidney (HEK293T) cells expressing luciferase-tagged ELG1 | 330,000 compounds, 2.3% hits | Potency, µM (titrated, usually from 46.1 µM), most hits filed as inhibitors | HEK293T ELG1-luciferase reporter, luminescence, 16 h; DNA damage induced by 5-fluorouridine | AID 504467, 2011; also: nearly all actives have a fitted effect of over 55% in size
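Cells (2,000 per well) received 5-fluorouridine plus test compound or DMSO and were incubated 16 hr at 37 °C, 5% CO2. Luciferase activity was read by luminescence 30 min after ONE-Glo addition; signal suppression marked inhibition of damage-induced ELG1 function.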
NPC1 prom act – qHTS Assay for NPC1 Promoter Activators; AID 485313, 2010; 320,000 compounds, 2.4% hits; Potency, µM (titrated, usually from 9.22 µM), usual class: activators; Huh7 NPC1 promoter luciferase reporter, 24 h; also: nearly all actives have a fitted effect of over 60% in size
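Luciferase expression driven by the NPC1 promoter was measured in stably transfected Huh7 cells after a 24 h compound incubation, using a luciferase reagent and a luminescence read.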
FLuc modulator – qHTS profiling assay for firefly luciferase inhibitor/activator using purifed enzyme and Km concentrations of substrates (counterscreen for miR-21 project) | Luciferin 4-monooxygenase (Photinus pyralis), P08659 | purified FLuc, Km substrates, luminescence inhibition | Potency, µM (titrated, usually from 57.5 µM), actives largely listed as inhibitors | 360,000 compounds, 6.9% hits | AID 588342, 2011; also: nearly all actives have a fitted effect of over 55% in size
Target sequence (P08659 whole entry, looked up): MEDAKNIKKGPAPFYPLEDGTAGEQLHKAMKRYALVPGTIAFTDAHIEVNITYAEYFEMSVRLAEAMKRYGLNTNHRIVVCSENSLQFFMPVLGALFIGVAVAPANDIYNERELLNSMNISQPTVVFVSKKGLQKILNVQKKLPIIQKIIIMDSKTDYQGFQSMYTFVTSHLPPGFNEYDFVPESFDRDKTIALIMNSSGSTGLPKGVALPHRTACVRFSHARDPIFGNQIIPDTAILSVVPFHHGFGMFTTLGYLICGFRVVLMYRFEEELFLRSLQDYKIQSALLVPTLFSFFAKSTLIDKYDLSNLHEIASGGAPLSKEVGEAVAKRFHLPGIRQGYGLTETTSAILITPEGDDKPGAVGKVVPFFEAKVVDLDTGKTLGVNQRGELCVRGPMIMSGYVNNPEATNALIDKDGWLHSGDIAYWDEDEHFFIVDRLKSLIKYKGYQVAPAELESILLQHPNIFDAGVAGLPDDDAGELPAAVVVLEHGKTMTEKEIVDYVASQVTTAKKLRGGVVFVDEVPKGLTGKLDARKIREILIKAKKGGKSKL
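Purified P. pyralis luciferase, 10 nM final, with Km-level 10 uM D-luciferin and 10 uM ATP in 50 mM Tris acetate pH 7.5, 10 mM Mg acetate, 0.01% Tween-20, 0.05% BSA; 6-point qHTS titration about 60 µM downward; luminescence read.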
ELG1 genotox – qHTS screen for small molecules that induce genotoxicity in human embryonic kidney (HEK293T) cells expressing luciferase-tagged ELG1 | HEK293T ELG1-luciferase reporter, luminescence, 16 h | Potency, µM (doses to about 46 µM), actives largely listed as activators | 330,000 compounds, 1.3% hits | AID 504466, 2011; also: nearly all actives have a fitted effect of over 60% in size
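16 hr compound incubation (37 °C, 5% CO2) of HEK293T cells carrying luciferase-tagged ELG1; luciferase then measured by ONE-Glo luminescence after 30 min at RT.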
Hits are given with their value; i = inactive; ? = inconclusive; nt = not tested or not shown; [ ] = dose if it differs, or a comment. Calls follow the shape of the dose curve; as a rule, active = well fitted curve in the direction sought with a large enough effect; inconclusive = small, poorly fitted or top-dose-only effect, or another doubt; inactive = no such curve, though single readings can be large; an effect the other way counts as inactive or inconclusive.

SMILES	SMN2 splice enh	Rab9 prom act	ELG1 repair inh	NPC1 prom act	FLuc modulator	ELG1 genotox
Cc1nc(N)sc1-c1csc(N(C)c2ccc(O)cc2)n1	?	?	?	?	4.8µM	?
COc1ccc2c(c1)c(C(C)=O)c(C)n2CCc1ccc(OC)c(OC)c1	nt	i	i	i	i	i
Cc1ccc2nc(NC(=O)c3ccc(Cl)s3)sc2c1	13µM	0.56µM	?	1µM	1.7µM	4.6µM
COc1cc(/C=N/Nc2nc(Nc3ccccc3)nc(N3CCCCC3)n2)ccc1OCC(=O)O	i	i	i	i	0.95µM	i
O=C(CSc1ccc(Cl)cc1)N1CCCC1	?	?	?	i	?	?
CCCCc1c(C)nc2c(OC)cccc2c1SCC(=O)O	nt	i	?	i	i	i
O=C(OCC(=O)N1CCN(c2ccccc2)CC1)c1ccccc1[N+](=O)[O-]	nt	3.2µM	?	3.5µM	6.7µM	5.2µM
O=C(Nc1ccc(Cl)cc1)Nc1ccccc1CC[N+](=O)[O-]	?	i	i	i	?	i
Cc1ccc(N2CC(C(=O)Nc3ccc(S(=O)(=O)Nc4ncccn4)cc3)CC2=O)cc1C (centres undefined)	nt	i	?	i	i	i
CCc1ccc(NC(=O)Nc2cccs2)cc1	14µM	0.79µM	?	1.1µM	0.85µM	?
Clc1cccc(Nc2nc(-c3ccncc3)cs2)c1	nt	i	i	i	i	i
Cc1ccc(NC(=O)Nc2ccccc2F)cc1S(=O)(=O)N1CCOCC1	nt	i	21µM	i	?	i
O=C(CSc1nnc(C2CCCCC2)o1)Nc1ccccc1Cl	nt	3.5µM	?	?	?	?
O=C(Nc1ccccc1N1CCCCC1)c1ccc(F)c(S(=O)(=O)N2CCOCC2)c1	nt	i	13µM	i	i	i
Cc1cccc(-n2nnc(C(=O)N3CCc4ccccc4C3)c2N)c1	i	i	?	i	15µM	i
COc1ccc(N2CCN(CNC(=O)c3ccccc3)CC2)cc1	nt	i	i	i	i	i
Cc1ccc(-n2ncc(C(=O)NCc3ccc4c(c3)OCO4)c2C2CCN(C(=O)OC(C)(C)C)CC2)c(C)c1	nt	nt	nt	nt	i	nt
COCCn1c(C)cc(C(=O)CSc2ccc(NC(C)=O)cc2)c1C	i	2µM	?	?	?	?
C/C(CC(=O)Nc1ccc2c(c1)OCCO2)=N\NC(=O)c1ccccc1Cl	nt	i	?	i	i	?
Cc1ccccc1OCC(=O)NCC(c1cccs1)N1CCOCC1 (centres undefined)	nt	i	i	i	i	i
Cc1cccc(/C(N)=N/OC(=O)c2ccco2)c1	16µM	?	?	?	1.9µM	2.3µM
COCCN=C1NN=C(c2ccc(NC(C)=O)cc2)CS1	i	i	?	i	i	i
CCC(C(=O)n1cccc1C#N)c1ccccc1C (centres undefined)	nt	i	i	i	i	i
CCOC(=O)N1CCc2c(sc3c2c(=O)n(-c2ccc(F)cc2)c(=O)n3CC(=O)c2ccc(Cl)cc2)C1	i	nt	nt	nt	i	nt
Cc1ccc(C(=O)Oc2ccc(C(=O)COC(=O)c3cnccn3)cc2)cc1	i	i	i	i	i	i
SMILES	SMN2 splice enh	Rab9 prom act	ELG1 repair inh	NPC1 prom act	FLuc modulator	ELG1 genotox
O=S(=O)(N1CCCCC1)N1CCN(c2cc(Cl)ccc2Cl)CC1	nt	i	i	i	i	i
CC(=O)CCOC1CCCCO1 (centres undefined)	i	nt	nt	nt	nt	nt
COc1ccc(NC(=O)CN2C(=O)NC3(CCCC3)C2=O)cc1	nt	i	i	?	i	i
CCCc1ccc(C(=O)NNc2cccc(C)c2)cc1	nt	i	?	i	21µM	?
CCc1cccc(C)c1NC(=O)COC(=O)Cn1c(C)csc1=O	nt	i	i	i	i	i
O=C(O)c1cc(S(=O)(=O)Nc2ccc3c(c2)OCCO3)c(Cl)cc1Cl	i	i	?	i	?	9.2µM
CC(C)(C)NC(=S)NNC(=O)c1ccc2ncccc2c1	14µM	0.5µM	?	?	?	i
CC1(C)Cc2c(C#N)c(SCC(=O)c3ccccc3)nc(N3CCOCC3)c2CO1	i	i	1.3µM	i	i	i
CCOC(=O)c1cc(-c2ccccc2)n(CC(=O)Nc2ccccc2OCC)c1C	nt	nt	nt	nt	i	nt
CCc1ccc2[nH]c(C(=O)Nc3ccc4c(c3)OCO4)cc2c1	nt	i	i	?	2.7µM	i
CC1=C(C(=O)OCc2ccccc2)C(C2CCCCC2)NC(=O)N1CCCCCC(=O)O (centres undefined)	i	nt	nt	nt	nt	nt
COc1cc2nc(CN3CCN(S(=O)(=O)c4c(F)cccc4F)CC3)[nH]c(=O)c2cc1OC	nt	i	5.8µM	i	i	i
CC1CCCO1 (centres undefined)	i	nt	nt	nt	nt	nt
Cc1[nH]n(-c2ccccc2)c(=O)c1N=Nc1ccc2c(c1)OCO2	18µM	?	?	?	6µM	i
COc1ccc(-c2[nH]n(-c3ccc([N+](=O)[O-])cc3)c(=O)c2C=NCCN2CCNCC2)cc1	nt	0.45µM	?	0.71µM	0.95µM	?
Cc1ccn2cc(-c3ccc(S(=O)(=O)N4CCOCC4)cc3)nc2c1	i	?	?	?	?	i
COc1ccccc1-n1cnnc1SC(C)C(=O)Nc1ccc(NC(C)=O)cc1 (centres undefined)	i	i	i	i	i	i
O=C(/C=C/c1ccc2c(c1)OCO2)Nc1c(C(=O)O)[nH]c2ccccc12	i	i	i	i	7.6µM	i
CCN1CCN(C(c2ccccc2)c2sc3nc(-c4ccco4)nn3c2O)CC1 (centres undefined)	nt	nt	nt	nt	i	nt
COc1cc(NC(=O)CN2c3ccccc3CC2C)cc(OC)c1OC (centres undefined)	i	i	16µM	i	i	i
O=C(NCCCNC(=O)c1ccco1)c1ccc(Cl)cc1	nt	i	?	i	i	?
O=C(CSc1nncc2ccccc12)Nc1ccccc1	nt	i	i	i	16.9µM	i
CCOC(=O)N1CCN(c2ncnc3c2[nH]c2ccc(F)cc23)CC1	i	i	12µM	i	i	i
COc1ccc(/C(C)=N/Nc2nc3ccccc3nc2C)cc1OC	nt	i	?	i	3µM	i
COc1cccc2cc(C(C)=O)oc12	i	i	i	i	i	i
CCOc1ccc2c(c1)sc(=NC(=O)C1CC1)n2C	11.2µM	nt	nt	nt	7.57µM	nt

Screening results: PubChem BioAssay, National Center for Advancing Translational Sciences (NCATS)
